Measurements reported in PubChem BioAssay.
Several values for one entry are separate records, joined by “and”; a condition that tells them apart may be missing. Identical values can stand only once. Results filed as inconclusive are left out. For part of these data: Entries with a potency or affinity are not part of this list. Activity calls are given as the source filed them.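 Rule for the calls, unless noted: active = fitted half-maximal concentration within the tested range, moderate curve steepness, significant signal drop, and little compound fluorescence or bead-linkage interference; inactive = the rest.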

Experiments:
[1] = target: Cell division control protein 42 homolog (Homo sapiens) (UniProt P60953); test: inhibition of fluorescent GTP binding to constitutively active Cdc42 – biochemical, multiplex bead flow cytometry, Bodipy-FL-GTP, dose response (AID 1333;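 active = fitted half-maximal concentration within the tested dose range, moderate curve steepness, a statistically real signal drop, and little compound fluorescence or tag-binding interference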)
[2] = target: Cell division control protein 42 homolog (Homo sapiens) (UniProt P60953); test: inhibition of fluorescent GTP binding to wildtype Cdc42 – biochemical, multiplex bead flow cytometry, Bodipy-FL-GTP, dose response (AID 1334); details: bead-based flow cytometry, Bodipy-FL-GTP binding to GST-Cdc42; at 100 µM (top of the series) unless noted
[3] = target: GTPase HRas (Homo sapiens) (UniProt P01112); test: Ras wt fluorescent GTP loading blockade – biochemical, wildtype, multiplex bead flow cytometry, dose response (AID 1335;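 active = fitted half-maximal concentration within 10 nM to 100 µM, steepness 0.5 to 2, significant signal drop, low assay interference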); details: bead-based flow cytometry, Bodipy-GTP binding to GST-Ras; at 100 µM (top of the series) unless noted
[4] = system: Ras-related protein Rab-7a (dog), GTP binding; test: blockers of fluorescent GTP binding to Rab7 – biochemical, wildtype, multiplex bead flow cytometry, dose response (AID 1336; call rule not given here)
[5] = target: Ras-related C3 botulinum toxin substrate 1 (Homo sapiens) (UniProt P63000); test: inhibition of wildtype Rac1 nucleotide loading – biochemical, multiplex bead flow cytometry, dose response (AID 1340;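 active = dose curve with midpoint inside tested range, moderate steepness, plateau gap beyond fit error, low compound glow and bead-link interference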); details: GST-Rac1 beads, Bodipy-FL-GTP binding; at 100 µM (top of the series) unless noted
[6] = target: GTPase HRas (Homo sapiens) (UniProt P01112); test: blockade of GTP loading onto mutant Ras – biochemical, activated mutant, multiplex bead flow cytometry, dose response (AID 1341;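 active = dose-response curve with midpoint inside the tested range, moderate steepness, significant amplitude and little compound fluorescence or bead-attachment interference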;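 note: GST-tagged constitutively activated Ras mutant immobilized on beads and multiplexed with other GTPases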)
[7] = hit retest on RPL19A-GFP reporter strain – cell-based, S. cerevisiae, flow cytometry, cherry picks, mother/daughter gates, confirmation (AID 2270;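 active = GFP response below 50% of the DMSO control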); details: 3 h, at 10 µM, stronger effect = lower value, 100 = same GFP as DMSO wells
[8] = yeast TOR pathway reporter LAP4-GFP change – cell-based, cherry picks, flow cytometry, mother/daughter gates, confirmation (AID 2271;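 active = GFP response above 150% of the DMSO control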;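 note: ratio of sample to DMSO plate mean so 100% equals DMSO level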); details: S. cerevisiae LAP4-GFP strain, 3 h, at 10 µM, stronger effect = higher value, 100 means same as DMSO control
[9] = TOR pathway reporter MEP2-GFP, retest of hits – S. cerevisiae, flow cytometry GFP, cherry picks, confirmation (AID 2272;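 active = GFP response above 150% of the DMSO control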;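 note: ratio of well signal to plate DMSO mean so 100% equals DMSO level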); details: S. cerevisiae MEP2-GFP strain, 3 h, at 10 µM, stronger effect = higher value
[10] = yeast AGP1-GFP fluorescence change, single-dose – cell-based, flow cytometry, S. cerevisiae, cherry picks, confirmation (AID 2273;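 active = GFP response above 150% of the DMSO level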;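 note: median GFP channel fluorescence over the whole cell population gate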); details: S. cerevisiae AGP1-GFP strain, 3 h, at 10 µM
[11] = TOR pathway CIT2 reporter hit retest – S. cerevisiae, GFP fusion, cherry picks, mother/daughter gates, confirmation (AID 2274;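 active = GFP response above 150% of the DMSO level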); details: S. cerevisiae CIT2-GFP strain, flow cytometry, 3 h, at 10 µM, stronger effect = higher value
[12] = rapamycin-like changes in RPL19A-GFP expression – cell-based, S. cerevisiae, multiplex flow cytometry, primary screen (AID 1862; in the data active = percent of DMSO control GFP below about 86%;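 note: lower values mimic rapamycin by blocking the RPL19A rise seen in DMSO cells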); details: S. cerevisiae RPL19A-GFP strain, flow cytometry fluorescence, 3 h; at 10 µM; stronger effect = lower value
[13] = TOR pathway GLN3 branch reporter MEP2-GFP changes – S. cerevisiae, multiplex flow cytometry, primary screen (AID 1867;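 active = GFP response, as percent of the DMSO control, above the screen-wide mean plus 3 SD, about 139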;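 note: median GFP channel fluorescence of barcode-gated MEP2-GFP cells measured by flow cytometry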); details: S. cerevisiae MEP2-GFP strain, 3 h, at 10 µM, stronger effect = higher value, 100% means same as DMSO wells
[14] = TOR pathway RTG branch CIT2 reporter changes – S. cerevisiae, GFP fusion, multiplex flow cytometry, primary screen (AID 1870;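 active = percent response above a set limit, the screen-wide mean plus 3 SD, cut at about 130% in these data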;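 note: barcoded CIT2-GFP strain pooled with four other GFP strains with rapamycin as positive control; median GFP fluorescence per well over plate mean of DMSO wells so 100% = DMSO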); details: S. cerevisiae CIT2-GFP expression, 3 h, at 10 µM, stronger effect = higher value
[15] = TOR pathway LAP4-GFP level changes – S. cerevisiae, multiplex flow cytometry, primary screen (AID 1873;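 active = GFP signal, as percent of the solvent control, above the screen mean plus 3 SD, about 149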); details: S. cerevisiae LAP4-GFP expression, 3 h, at 10 µM, stronger effect = higher value
[16] = yeast AGP1-GFP level changes, GLN3 branch – cell-based, multiplex flow cytometry, S. cerevisiae, primary screen (AID 1887;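 active = GFP signal above the screen-wide mean plus 3 SD, that is over about 124.5% of the solvent control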;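 note: AGP1-GFP fusion strain of S. cerevisiae within a five-strain barcoded multiplex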); details: 3 h, at 10 µM, stronger effect = higher value
[17] = reduced mouse 2C T cell binding to pMHC/ICAM-1 vesicles – MLPCN validation set, flow cytometry, LFA-1/ICAM-1 modulator project, pilot screen (AID 2523;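 active = response below a set limit, under 55% cells CD8-positive and vesicle-bound, and CD8 cells' 90th-percentile brightness under 279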;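 for vesicle binding response: mean PE anti-B7-1 fluorescence of CD8+ cells relative to row control; 100% = QL9-loaded vesicles with DMSO vehicle in the same plate row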); details: 2C mouse CD8+ T cells, at 7 µM, stronger effect = lower value; double positive events: measured here: CD8+/vesicle+ event percentage
[18] = target: Integrin beta-1 (Homo sapiens) + Integrin alpha-4 (Homo sapiens) (UniProt P13612+P05556); test: alpha4beta1 integrin LIBS antibody binding reduction – U937 cells, HUTS-21 mAb, flow cytometry, validation set, VLA-4 allosteric modulator project, pilot screen (AID 2674;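 active = inhibition above 50%, about 3 SD of the validation set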;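 note: antibody binding induced by the VLA-4 ligand LDV present at three times its Kd; 0% = LDV ligand with antibody and no compound and 100% = antibody without LDV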); details: HUTS-21 LIBS mAb binding, at 6.7 µM, stronger effect = higher value, binding induced by LDV ligand
[19] = calorie-restriction mimetic ROS inhibitors, yeast – validation compound set, pilot screen (AID 2706;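 active = superoxide response below 65% of plate, a cut near 3 SD across the whole screen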;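 note: yeast exposed to compound for one week at 30 degrees C before staining; 100% = mean of all compound wells on the same plate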); details: S. cerevisiae aging, superoxide DHE fluorescence; at 10 µM; stronger effect = lower value
[20] = target: Beta-adrenergic receptor kinase 1 (Homo sapiens) (UniProt P25098); test: GRK2 binders displacing RNA aptamer, biochemical, validation, human GRK2, bead flow cytometry (AID 488806;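 active = aptamer binding inhibition above 30%, about 3 SD of noise from non-fluorescent compounds; inactive = inhibition at or below 30%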); details: bead-bound GRK2, FAM-aptamer displacement, at 10 µM, stronger effect = higher value
[21] = target: Beta-2 adrenergic receptor (Homo sapiens) (UniProt P07550); test: agonist-induced loss of surface beta2AR – cell-based, FAP fluorogen, flow cytometry, validation set, pilot screen (AID 504459;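 active = percent response above 42, roughly 3 SD of non-fluorescent test compounds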;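 note: agonist-driven loss of surface beta2AR via internalization measured by FAP dye flow cytometry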); details: Am2.2-beta2AR cells, at 10 µM, stronger effect = higher value
[22] = target: AP-2 complex subunit beta (Homo sapiens) (UniProt P63010); test: beta-arrestin/AP2 interaction blockers – biochemical, validation set, GST-AP2 beads, flow cytometry, pilot screen (AID 504541;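 active = inhibition above 54%, about 3 SD of non-fluorescent compounds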;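 note: AP2 carries R879A mutation and is captured from E. coli lysate; bead-bound FITC arrestin peptide fluorescence measuring arrestin peptide binding to AP2; 0% = DMSO wells and 100% = excess unlabeled arrestin peptide control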); details: FITC arrestin peptide, at 10 µM, stronger effect = higher value, AP2 beta2 appendage fragment, R879A mutant
[23] = cytosolic pH regulators acting via V-ATPase – S. cerevisiae, pHLuorin, HTS validation (AID 504600; in the data active = response above about 15%;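 note: plate controls were DMSO for no effect and reference compound for full effect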); details: V-ATPase proton transport, at 10 µM, stronger effect = higher value
[24] = system: anti-desmoglein-3 scFv antibody binding to human DSG3; test: blockers of pathogenic pemphigus antibody–desmoglein-3 binding – biochemical, validation compound set, bead-based, flow cytometry, pilot screen (AID 588368;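 active = binding below the plate cutoff, the plate median minus 3 SD, with a reading above zero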;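 note: signal is the median channel fluorescence of bead-bound GFP antibody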); details: Protein G beads, DSG3-Fc, scFv-GFP binding, at 10 µM, stronger effect = lower value
[25] = Nile Red efflux blockade in pump-expressing yeast – validation compound set, multiplex, phenotypic, pilot screen (AID 588506;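 active = efflux inhibition above 0.42, the validation set average plus 4 SD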;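 note: Nile Red retained in cells so higher fluorescence means more efflux inhibition; 0 = negative control wells and 1 = enniatin B 25 µM full block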); details: S. cerevisiae pump-expressing triplex, Nile Red efflux flow cytometry; at 10 µM; stronger effect = higher value; the pumps come from Candida albicans
[26] = target: ATP-binding cassette sub-family B member 6 (Homo sapiens) (UniProt Q9NP58); test: blockers of ABCB6-driven porphyrin uptake – K562-ABCB6 cells, flow cytometry, validation set, pilot screen (AID 588550;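 active = inhibition above the screen-wide mean plus 3 SD, about 51%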;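 note: 0% = DMSO wells and 100% = benzethonium chloride 70 µM positive control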); details: K562-ABCB6 porphyrin accumulation, 1 h, at 10 µM, stronger effect = higher value
[27] = AML differentiation inducers, ER-HoxA9 marrow cells – cell-based, GFP/MAC1 double positive, flow cytometry, validation set, primary screen (AID 588685;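 active = differentiation response of at least 50%, scaled between solvent and reference control, from cells with both markers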;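 note: compound exposure lasts four days before antibody staining and flow analysis; 0% = DMSO wells and 100% = 5 µM fulvestrant positive control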); details: stronger effect = higher value, normalized: vehicle 0, fulvestrant 100
[28] = measured here: daughter cell gate
[29] = measured here: mother cell gate
[30] = measured here: daughter cell gate response
[31] = measured here: mother cell gate response

Chain of Cell division control protein 42 homolog (Homo sapiens) (P60953 whole entry, looked up): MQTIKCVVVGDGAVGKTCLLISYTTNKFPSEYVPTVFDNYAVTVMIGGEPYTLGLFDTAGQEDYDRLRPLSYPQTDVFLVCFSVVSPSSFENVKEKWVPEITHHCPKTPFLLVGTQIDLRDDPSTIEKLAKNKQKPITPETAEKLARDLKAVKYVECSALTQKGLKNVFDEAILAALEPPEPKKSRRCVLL
Chain of GTPase HRas (Homo sapiens) (P01112 whole entry, looked up): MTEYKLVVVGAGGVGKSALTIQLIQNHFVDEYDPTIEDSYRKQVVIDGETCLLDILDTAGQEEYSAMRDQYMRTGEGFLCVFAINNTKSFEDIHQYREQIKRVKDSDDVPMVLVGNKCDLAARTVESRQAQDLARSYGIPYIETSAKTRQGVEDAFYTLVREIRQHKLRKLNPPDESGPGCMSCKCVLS
Chain of Beta-2 adrenergic receptor (Homo sapiens) (P07550 whole entry, looked up): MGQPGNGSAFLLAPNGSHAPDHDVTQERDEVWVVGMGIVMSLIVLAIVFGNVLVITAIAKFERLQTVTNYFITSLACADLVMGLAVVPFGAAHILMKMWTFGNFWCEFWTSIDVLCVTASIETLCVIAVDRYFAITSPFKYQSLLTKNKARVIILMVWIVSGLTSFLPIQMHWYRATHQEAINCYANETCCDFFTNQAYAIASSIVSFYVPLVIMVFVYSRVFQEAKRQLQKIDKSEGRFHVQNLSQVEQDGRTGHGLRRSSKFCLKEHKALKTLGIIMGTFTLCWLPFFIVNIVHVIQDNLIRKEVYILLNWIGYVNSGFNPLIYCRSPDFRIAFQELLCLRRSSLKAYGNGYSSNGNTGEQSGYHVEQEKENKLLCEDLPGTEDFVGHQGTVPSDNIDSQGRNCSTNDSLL
Chain of AP-2 complex subunit beta (Homo sapiens) (P63010 whole entry, looked up, the tested form may be a part, one chain of several): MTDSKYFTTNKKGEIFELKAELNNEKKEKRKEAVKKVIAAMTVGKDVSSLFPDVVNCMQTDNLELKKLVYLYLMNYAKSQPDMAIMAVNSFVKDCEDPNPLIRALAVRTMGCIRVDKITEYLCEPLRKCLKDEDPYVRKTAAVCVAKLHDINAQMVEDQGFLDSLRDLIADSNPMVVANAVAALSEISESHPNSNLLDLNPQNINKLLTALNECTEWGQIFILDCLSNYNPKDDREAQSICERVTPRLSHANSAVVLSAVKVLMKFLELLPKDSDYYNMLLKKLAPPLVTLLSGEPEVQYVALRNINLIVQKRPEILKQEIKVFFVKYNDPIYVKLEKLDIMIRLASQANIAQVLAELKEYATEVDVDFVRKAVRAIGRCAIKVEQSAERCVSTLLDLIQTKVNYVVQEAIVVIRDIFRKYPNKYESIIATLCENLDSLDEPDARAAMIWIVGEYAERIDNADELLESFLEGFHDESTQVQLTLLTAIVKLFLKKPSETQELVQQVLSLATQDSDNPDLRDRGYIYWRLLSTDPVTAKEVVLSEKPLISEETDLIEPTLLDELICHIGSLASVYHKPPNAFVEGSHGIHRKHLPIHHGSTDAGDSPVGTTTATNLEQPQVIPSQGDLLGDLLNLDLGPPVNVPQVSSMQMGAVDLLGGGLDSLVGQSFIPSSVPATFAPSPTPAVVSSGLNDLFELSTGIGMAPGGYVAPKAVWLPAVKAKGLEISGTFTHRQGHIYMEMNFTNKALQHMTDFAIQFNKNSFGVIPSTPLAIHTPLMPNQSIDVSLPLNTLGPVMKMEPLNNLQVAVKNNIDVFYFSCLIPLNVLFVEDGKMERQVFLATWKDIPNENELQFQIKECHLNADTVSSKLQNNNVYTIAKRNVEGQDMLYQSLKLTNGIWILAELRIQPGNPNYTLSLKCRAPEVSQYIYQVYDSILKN
Chain of Beta-adrenergic receptor kinase 1 (Homo sapiens) (P25098 whole entry, looked up): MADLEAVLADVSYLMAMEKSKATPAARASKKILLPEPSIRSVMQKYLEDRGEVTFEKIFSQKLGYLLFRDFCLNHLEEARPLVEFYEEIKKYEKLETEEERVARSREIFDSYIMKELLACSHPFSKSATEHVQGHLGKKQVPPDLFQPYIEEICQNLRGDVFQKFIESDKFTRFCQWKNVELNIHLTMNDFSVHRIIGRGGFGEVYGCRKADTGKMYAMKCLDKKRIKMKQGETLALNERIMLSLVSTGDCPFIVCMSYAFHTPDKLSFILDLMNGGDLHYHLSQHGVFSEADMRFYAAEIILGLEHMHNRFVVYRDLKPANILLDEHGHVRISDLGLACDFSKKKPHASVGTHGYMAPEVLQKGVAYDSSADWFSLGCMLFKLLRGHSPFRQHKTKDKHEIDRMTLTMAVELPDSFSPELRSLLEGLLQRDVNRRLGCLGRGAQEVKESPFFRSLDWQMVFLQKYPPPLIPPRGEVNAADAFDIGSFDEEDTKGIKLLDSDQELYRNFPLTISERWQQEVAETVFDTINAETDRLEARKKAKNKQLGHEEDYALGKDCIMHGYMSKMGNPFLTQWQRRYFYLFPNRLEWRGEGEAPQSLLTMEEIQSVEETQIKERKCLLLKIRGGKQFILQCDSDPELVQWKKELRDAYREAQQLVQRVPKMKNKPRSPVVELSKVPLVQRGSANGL
Chain of Integrin beta-1 (Homo sapiens) + Integrin alpha-4 (Homo sapiens) (P05556 whole entry, looked up): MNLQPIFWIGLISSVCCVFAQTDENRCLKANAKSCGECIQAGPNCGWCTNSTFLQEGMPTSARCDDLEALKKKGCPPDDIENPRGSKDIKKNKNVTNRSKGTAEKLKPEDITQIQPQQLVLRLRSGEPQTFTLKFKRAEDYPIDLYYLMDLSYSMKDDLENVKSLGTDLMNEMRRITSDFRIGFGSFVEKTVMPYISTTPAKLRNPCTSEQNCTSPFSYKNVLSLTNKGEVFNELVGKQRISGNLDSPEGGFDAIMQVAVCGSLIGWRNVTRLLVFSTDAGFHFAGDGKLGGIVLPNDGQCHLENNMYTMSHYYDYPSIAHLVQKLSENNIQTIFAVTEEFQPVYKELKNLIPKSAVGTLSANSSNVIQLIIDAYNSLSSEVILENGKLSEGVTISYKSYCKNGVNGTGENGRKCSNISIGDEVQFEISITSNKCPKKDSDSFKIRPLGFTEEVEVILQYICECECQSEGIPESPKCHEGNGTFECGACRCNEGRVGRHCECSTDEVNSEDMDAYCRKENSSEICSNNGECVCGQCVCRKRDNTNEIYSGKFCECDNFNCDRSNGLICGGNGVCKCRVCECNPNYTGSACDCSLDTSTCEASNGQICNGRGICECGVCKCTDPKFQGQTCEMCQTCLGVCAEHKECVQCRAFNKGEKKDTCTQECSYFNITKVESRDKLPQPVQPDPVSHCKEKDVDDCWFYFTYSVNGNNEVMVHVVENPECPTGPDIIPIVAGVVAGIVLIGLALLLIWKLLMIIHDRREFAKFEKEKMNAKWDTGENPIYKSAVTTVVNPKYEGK
Chain of Integrin beta-1 (Homo sapiens) + Integrin alpha-4 (Homo sapiens) (P13612 whole entry, looked up): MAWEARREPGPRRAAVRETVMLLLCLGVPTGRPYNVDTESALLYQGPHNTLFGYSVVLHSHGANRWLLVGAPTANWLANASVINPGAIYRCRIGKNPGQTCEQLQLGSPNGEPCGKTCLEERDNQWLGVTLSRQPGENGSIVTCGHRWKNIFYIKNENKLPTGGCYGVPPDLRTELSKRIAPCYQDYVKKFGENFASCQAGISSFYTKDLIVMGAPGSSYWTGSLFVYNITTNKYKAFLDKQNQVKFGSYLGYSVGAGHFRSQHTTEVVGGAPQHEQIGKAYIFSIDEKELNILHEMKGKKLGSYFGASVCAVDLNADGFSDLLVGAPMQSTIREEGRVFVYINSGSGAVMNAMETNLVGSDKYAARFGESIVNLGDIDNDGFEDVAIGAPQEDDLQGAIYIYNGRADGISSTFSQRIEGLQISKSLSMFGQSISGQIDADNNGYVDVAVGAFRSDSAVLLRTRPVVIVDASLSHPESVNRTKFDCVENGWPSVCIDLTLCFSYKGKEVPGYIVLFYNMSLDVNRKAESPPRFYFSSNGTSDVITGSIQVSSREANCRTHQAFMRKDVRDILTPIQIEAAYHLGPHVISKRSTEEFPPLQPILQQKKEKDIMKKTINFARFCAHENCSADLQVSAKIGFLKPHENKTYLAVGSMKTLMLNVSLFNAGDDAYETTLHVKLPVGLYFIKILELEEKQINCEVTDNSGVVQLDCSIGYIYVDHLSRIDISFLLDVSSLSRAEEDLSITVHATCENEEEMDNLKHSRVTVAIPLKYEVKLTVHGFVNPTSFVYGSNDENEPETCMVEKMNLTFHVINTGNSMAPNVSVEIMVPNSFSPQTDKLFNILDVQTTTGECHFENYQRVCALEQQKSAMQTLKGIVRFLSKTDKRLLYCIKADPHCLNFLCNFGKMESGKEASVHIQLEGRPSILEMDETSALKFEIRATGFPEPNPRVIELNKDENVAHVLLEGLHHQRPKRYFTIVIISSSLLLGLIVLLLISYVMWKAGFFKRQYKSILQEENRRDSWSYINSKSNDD

CS(=O)(=O)N1N=C(c2ccccc2)CC1c1ccc2c(c1)OCO2 (stereo not drawn)
outcome [1]: inactive | fluorescence, percent of control (lower = inhibition) [2]: 112% | GTP binding, percent of control [3]: 120% | outcome [4]: inactive | GTP binding signal, raw median fluorescence (lower = inhibition) (MCF (arbitrary fluorescence units)) [5]: 247 | outcome [6]: inactive | GFP response vs DMSO [7]: 136% (inactive) | GFP response vs DMSO [7, 28]: 137% | GFP response vs DMSO [7, 29]: 135% | GFP response relative to DMSO [8]: 449% (active) | GFP response relative to DMSO [8, 30]: 466% | GFP response relative to DMSO [8, 31]: 439% | GFP response vs DMSO [9]: 1140% (active) | GFP response, % of DMSO [10]: 204% (active) | GFP response, % of DMSO [11]: 436% (active) | GFP response, % of DMSO [11, 28]: 437% | GFP response, % of DMSO [11, 29]: 413%

O=C(C#Cc1ccccc1)c1cccc([N+](=O)[O-])c1
outcome [1]: inactive | fluorescence, percent of control (lower = inhibition) [2]: 50.9% and 49.2% | GTP binding, percent of control [3]: 170% and 92.3% | outcome [4]: inactive | GTP binding signal, raw median fluorescence (lower = inhibition) (MCF (arbitrary fluorescence units)) [5]: 92.8 | outcome [6]: inactive | GFP response vs DMSO [7]: 92.5% (inactive) | GFP response vs DMSO [7, 28]: 95.9% | GFP response vs DMSO [7, 29]: 85.9% | GFP response relative to DMSO [8]: 182% (active) | GFP response relative to DMSO [8, 30]: 166% | GFP response relative to DMSO [8, 31]: 183% | GFP response vs DMSO [9]: 121% (inactive) | GFP response, % of DMSO [10]: 112% (inactive) | GFP response, % of DMSO [11]: 105% (inactive) | GFP response, % of DMSO [11, 28]: 110% | GFP response, % of DMSO [11, 29]: 97.3%

CC(C)c1ccc(C(=O)NC2=NCCS2)cc1
outcome [1]: inactive | fluorescence, percent of control (lower = inhibition) [2]: 50.5% | GTP binding, percent of control [3]: 62.6% | outcome [4]: inactive | GTP binding signal, raw median fluorescence (lower = inhibition) (MCF (arbitrary fluorescence units)) [5]: 204 | outcome [6]: inactive

O=C(O)c1ccccc1NCc1ccccc1Cl
outcome [1]: inactive | fluorescence, percent of control (lower = inhibition) [2]: 65.3% | GTP binding, percent of control [3]: 88.6% | outcome [4]: inactive | outcome [6]: inactive

Oc1ccc2ccccc2c1/C=N/Nc1nnc(-c2ncc[nH]2)c2ccccc12
outcome [1]: inactive | fluorescence, percent of control (lower = inhibition) [2]: 44% | GTP binding, percent of control [3]: 59.7% | outcome [4]: inactive | GTP binding signal, raw median fluorescence (lower = inhibition) (MCF (arbitrary fluorescence units)) [5]: 138 | outcome [6]: inactive | GFP response vs DMSO [7]: 108% (inactive) | GFP response vs DMSO [7, 28]: 91.9% | GFP response vs DMSO [7, 29]: 108% | GFP response relative to DMSO [8]: 123% (inactive) | GFP response relative to DMSO [8, 30]: 119% | GFP response relative to DMSO [8, 31]: 128% | GFP response vs DMSO [9]: 137% (inactive) | GFP response, % of DMSO [10]: 95.9% (inactive) | GFP response, % of DMSO [11]: 162% (active) | GFP response, % of DMSO [11, 28]: 114% | GFP response, % of DMSO [11, 29]: 205%

COC(=O)C1=NN(C(=O)c2cccc(Br)c2)C(O)(c2ccc(Cl)cc2)C1 (stereo not drawn)
outcome [1]: inactive | fluorescence, percent of control (lower = inhibition) [2]: 31.2% | GTP binding, percent of control [3]: 79.1% | outcome [4]: inactive | GTP binding signal, raw median fluorescence (lower = inhibition) (MCF (arbitrary fluorescence units)) [5]: 240 | outcome [6]: inactive | percent of DMSO control GFP [12]: 100% (inactive) | GFP response vs DMSO [13]: 95.1% (inactive) | percent response of DMSO control [14]: 97.8% (inactive) | GFP response vs DMSO [15]: 114% (inactive) | GFP response, % of DMSO [16]: 89.9% (inactive) | double positive events [17]: 63.4% | vesicle binding response [17]: 223% (inactive) | inhibition [18]: -83.5% (inactive) | superoxide response (% of plate) [19]: 93.4% (inactive) | aptamer binding inhibition [20]: 3% (inactive) | response [21]: -15.6% (inactive) | inhibition [22]: -11.3% (inactive) | response [23]: -0.27% (inactive) | binding (% of control) [24]: 109% (inactive) | efflux inhibition (fraction of control) [25]: -0.1 (inactive) | inhibition [26]: -2% (inactive) | differentiation response [27]: 11% (inactive)

CCN1/C(=C\C=C2\C(=O)N(c3ccccc3)C(=S)N2C)Sc2ccccc21
outcome [1]: inactive | fluorescence, percent of control (lower = inhibition) [2]: 35.1% | GTP binding, percent of control [3]: 73.9% | outcome [4]: inactive | GTP binding signal, raw median fluorescence (lower = inhibition) (MCF (arbitrary fluorescence units)) [5]: 189 | outcome [6]: inactive

Cc1cc(C)c(C(=O)Cn2cnc3cc([N+](=O)[O-])ccc3c2=O)cc1C
outcome [1]: inactive | fluorescence, percent of control (lower = inhibition) [2]: 34% | GTP binding, percent of control [3]: 74.6% | outcome [4]: inactive | GTP binding signal, raw median fluorescence (lower = inhibition) (MCF (arbitrary fluorescence units)) [5]: 161 | outcome [6]: inactive | GFP response vs DMSO [7]: 100% (inactive) | GFP response vs DMSO [7, 28]: 101% | GFP response vs DMSO [7, 29]: 99.8% | GFP response relative to DMSO [8]: 89.4% (inactive) | GFP response relative to DMSO [8, 30]: 88.2% | GFP response relative to DMSO [8, 31]: 91.3% | GFP response vs DMSO [9]: 99.3% (inactive) | GFP response, % of DMSO [10]: 102% (inactive) | GFP response, % of DMSO [11]: 97.2% (inactive) | GFP response, % of DMSO [11, 28]: 97.6% | GFP response, % of DMSO [11, 29]: 98.2%
